Experimental findings from PubChem BioAssay AID2284385 (EPA ToxCast) are described below.

Values joined by “and” are separate entries in the source; they are usually repeats but may differ in a detail not shown here. Equal values may be shown once. Active and inactive are the calls of the source. The calls were made as follows: active = hit-call score of the fitted dose curve at least 0.9, where 1 is the maximum; inactive = score below 0.9.

What is called AC50 is the concentration at which the activity in the assay is half-maximal.

The target in this assay is human Peroxisome proliferator-activated Receptor alpha (PPARa), PPARA (gene 5465) (UniProt Q07869). Briefly: ERF_TW_NR_COA_hPPARA: Eurofins (ERF) Nuclear Receptor (NR) Functional Coactivator Assay for human Peroxisome proliferator-activated Receptor alpha (PPARa) Agonism & Antagonism, conducted at Taiwan lab site. On the procedure: ERF_TW_NR_COA_hPPARA is a biochemical, single-readout assay that uses extracted gene-proteins in a cell-free assay. Measurements were taken 3 hours after chemical dosing in a 96-well plate. See PPARalpha Human NHR Functional Agonist Coactivator Assay, Panlabs.ERF_TW_NR_COA_hPPARA is an assay component calculated from the ERF_TW_NR_COA_hPPARA assay. It is designed to measure FRET using a type of binding reporter as detected by fluorescence intensity of GW7647 with fluorimetry technology.Data from the assay component ERF_TW_NR_COA_hPPARA was analyzed at the assay endpoint, ERF_TW_NR_COA_hPPARA, in the positive analysis fitting direction relative to DMSO as the negative control and baseline of activity. Using a type of binding reporter, gain-of-signal activity can be used to understand changes in binding as they relate to gene PPARA. To generalize the intended target to other relatable targets, this assay endpoint is annotated to the nuclear receptor intended target family, where the subfamily is non-steroidal.
human Peroxisome proliferator-activated Receptor alpha (PPARa), PPARA (gene 5465), sequence (Q07869 whole entry, looked up): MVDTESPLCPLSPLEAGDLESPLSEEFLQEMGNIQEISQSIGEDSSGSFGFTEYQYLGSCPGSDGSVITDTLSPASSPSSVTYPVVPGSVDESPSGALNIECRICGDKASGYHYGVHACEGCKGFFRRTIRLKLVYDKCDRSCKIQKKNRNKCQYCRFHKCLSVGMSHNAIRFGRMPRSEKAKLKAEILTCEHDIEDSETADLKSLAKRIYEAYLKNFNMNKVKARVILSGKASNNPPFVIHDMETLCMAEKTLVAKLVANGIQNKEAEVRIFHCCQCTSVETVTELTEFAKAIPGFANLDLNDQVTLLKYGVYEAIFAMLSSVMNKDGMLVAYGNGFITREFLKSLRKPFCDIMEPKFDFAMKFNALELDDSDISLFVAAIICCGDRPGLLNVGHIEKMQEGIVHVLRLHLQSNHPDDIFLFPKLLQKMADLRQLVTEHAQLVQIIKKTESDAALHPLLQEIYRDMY
Human recombinant peroxisome proliferators-activated receptor alpha (PPARA, PPARa, PPAR-alpha) hPPAR, NR1C1) receptors expressed in insect are used. Test compound and/or vehicle is incubated with the 2.5 nM receptors and binding buffer in modified kit buffer pH 7.4 for 3 hours at RT. Determination of the amount of complex formed is read microplate reader (excitation:337 nm, emission: 520/490 nm). Test compound-induced increase fluorescence by 50 percent or more (>/=50%) relative to the 1 uM GW7647 response indicates possible PPARa receptor agonist activity. Test compound-induced inhibition of 20 nM GW7647-induced fluorescence response by 50 percent or more (>/=50%) indicates receptor antagonist activity.

For `O=S(=O)(O)C(F)(F)C(F)(F)C(F)(F)C(F)(F)C(F)(F)C(F)(F)F`, the call was inactive.
As to `O=C(O)C(F)(F)C(F)(F)C(F)(F)C(F)(F)C(F)(F)C(F)(F)F`, the AC50 is 50 µM (active).
With `O=C(O)C(F)(F)C(F)(F)C(F)(F)C(F)(F)C(F)(F)C(F)(F)C(F)(F)F`, the AC50 was 11.5 µM (active) and 17.1 µM (active).
Regarding `O=C(O)C(F)(F)OC(F)(F)C(F)(F)OC(F)(F)F`, the AC50 is 19.3 µM (active).
Consider `O=S(=O)(O)C(F)(F)C(F)(F)C(F)(F)C(F)(F)C(F)(F)C(F)(F)C(F)(F)C(F)(F)F`, for which the outcome was inactive.
